{"source": "PubChem BioAssay (NCATS)", "note": "A number with no mark means an inactive call. The rule behind the calls is not given here. Potency is the fitted concentration of half-maximal effect.", "data": [{"system": "HIV-1 nucleocapsid protein NCp7 (binding to TG oligonucleotide)", "experiment": "HIV Nucleocapsid (AID 346);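 note: potency is for inhibitors that block NC binding and lower polarization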", "conditions": "HIV-1 NC / fluorescein-TGTGTGTG probe, fluorescence polarization", "how_it_was_run": "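NCp7 100 nM + fluorescein TG4xF 10 nM; Hepes pH 7.5/250mM NaCl/1uM ZnCl2/0.004% PEG 20000; 1 hr RT; FP, 45 s exposure; oligo-only wells as negative control.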", "units": {"Potency": "µM"}, "values": [{"molecule": "COc1ccc(Oc2ncc3nc(-c4cccs4)c(=O)n(CCC#N)c3n2)cc1", "Potency": "> 20"}, {"molecule": "COc1ncc2nc(C)c(=O)n(Cc3cccs3)c2n1", "Potency": "> 20"}, {"molecule": "COC(=O)N1CCC[C@@]2(CCN(C(=O)Nc3cccc(C#N)c3)C2)C1", "Potency": "> 4"}, {"molecule": "COCC(=O)N1CCC2(CC1)CN(Cc1ccccc1OC)C2", "Potency": "> 20"}, {"molecule": "COCC(=O)N1CCC2(CCCN(C(=O)Nc3ccc(OC)cc3)C2)CC1", "Potency": "> 20"}, {"molecule": "FC(F)(F)c1ccccc1-c1cc(NCc2cccnc2)ncn1", "Potency": "> 20"}, {"molecule": "Cc1noc(C)c1C(=O)N1CCC[C@@]2(CCN(Cc3cc(C(F)(F)F)cc(C(F)(F)F)c3)C2)C1", "Potency": "> 20"}, {"molecule": "CCNc1ncc2nc(-c3ccc(OC)cc3)c(=O)n(CCc3ccccc3)c2n1", "Potency": "> 4"}, {"molecule": "CN(C)Cc1ccccc1-c1cc(Nc2ccccc2)ncn1", "Potency": "> 20"}, {"molecule": "Cc1noc(C)c1-c1nccc(Nc2ccc(F)cc2)n1", "Potency": "> 20"}, {"molecule": "CC(=O)N1CCC[C@@]2(CCN(Cc3cc(C(F)(F)F)cc(C(F)(F)F)c3)C2)C1", "Potency": "> 20"}, {"molecule": "COC(=O)N1CCC2(CC1)CCN(c1ccncc1)CC2", "Potency": "> 20"}, {"molecule": "O=C(c1ccncc1)N1CCC2(CCCN(C(c3ccccc3)c3ccccc3)C2)CC1", "Potency": "> 20"}, {"molecule": "N#CCCn1c(=O)c(-c2cccc(C#N)c2)nc2cnc(Oc3ccccc3)nc21", "Potency": "> 20"}, {"molecule": "O=c1c(-c2cccs2)nc2cncnc2n1Cc1ccccc1", "Potency": "> 20"}, {"molecule": "CC(=O)N1CCC2(CC1)CN(Cc1ccc(C#N)cc1)C2", "Potency": "> 20"}, {"molecule": "CC(C)NC(=O)N1CC[C@@]2(CCCN(S(=O)(=O)c3ccccc3)C2)C1", "Potency": "> 20"}, {"molecule": "COc1ccc(Oc2ncc3nc(C)c(=O)n(-c4ccccc4)c3n2)cc1", "Potency": "> 20"}, {"molecule": "CN(C)C(=O)c1ccc(-c2cncnc2N2CCNCC2)cc1", "Potency": "> 20"}, {"molecule": "COc1ccc(-c2nc3cnc(Oc4ccccc4)nc3n(C3CC3)c2=O)cc1", "Potency": "> 20"}, {"molecule": "COc1ccc(NC(=O)N2CC[C@@]3(CCCN(C(=O)c4csnn4)C3)C2)cc1", "Potency": "> 20"}, {"molecule": "COc1ccc(C(=O)N2CCC[C@@]3(CCN(Cc4nccs4)C3)C2)cc1", "Potency": "> 20"}, {"molecule": "COc1ncc2nc(-c3ccc(Cl)cc3)c(=O)n(C[C@H]3CCCO3)c2n1", "Potency": "> 20"}, {"molecule": "N#Cc1ccc(CN2CCCC3(CCNCC3)C2)cc1", "Potency": "> 20"}, {"molecule": "Cn1c(=O)c(-c2ccc(F)c(F)c2)nc2cncnc21", "Potency": "> 4"}, {"molecule": "CN(C)Cc1ccccc1-c1nccc(NCc2cccs2)n1", "Potency": "> 20"}, {"molecule": "Cn1cccc1C(=O)N1CCC[C@@]2(CCN(c3ncccn3)C2)C1", "Potency": "> 20"}, {"molecule": "O=c1c(-c2ccc(F)cc2)nc2cnc(Oc3ccccc3)nc2n1Cc1cccs1", "Potency": "> 20"}, {"molecule": "O=c1c(-c2cc(F)cc(F)c2)nc2cnc(N3CCNCC3)nc2n1Cc1cccs1", "Potency": "> 20"}, {"molecule": "COCCn1c(=O)c(-c2cc(F)cc(F)c2)nc2cnc(N3CCN(C)CC3)nc21", "Potency": "> 20"}, {"molecule": "CC(=O)N1CCC[C@@]2(CCN(Cc3ccccc3)C2)C1", "Potency": "> 20"}, {"molecule": "COc1ccc(-c2nc3cnc(Nc4cccc(OC)c4)nc3n(C)c2=O)cc1", "Potency": "> 20"}, {"molecule": "Cc1ccccc1-c1nccc(-n2ccnc2)n1", "Potency": "> 20"}, {"molecule": "CS(=O)(=O)Nc1cccc(-c2ccc3ncnc(NCc4cccs4)c3c2)c1", "Potency": "> 20"}, {"molecule": "CCNc1ncc2nc(C)c(=O)n(CCC#N)c2n1", "Potency": "> 20"}, {"molecule": "CN(C)C(=O)c1ccc(-c2ccc3ncnc(NC4CC4)c3c2)cc1", "Potency": "> 20"}, {"molecule": "O=C(Nc1cccc(F)c1)N1CCC2(CC1)CCN(S(=O)(=O)c1ccccc1)CC2", "Potency": "> 20"}, {"molecule": "Cc1nc2cnc(Oc3cccc(Cl)c3)nc2n(CCc2ccccc2)c1=O", "Potency": "> 20"}, {"molecule": "CN(C)Cc1ccccc1-c1cc(N(C)Cc2ccco2)ncn1", "Potency": "> 20"}, {"molecule": "N#CCCn1c(=O)c(-c2cccs2)nc2cnc(Oc3cccc(Cl)c3)nc21", "Potency": "> 4"}]}]}
